Laboratory results from PubChem BioAssay AID463173 (ICCB-Longwood Screening Facility, Harvard Medical School, 2010).
Among all 52,000 compounds or so, about 1,700 (3.3%) were called active. No stated cut-off is given here; in the data, active means survival mostly below about 52% (no sharp cut-off); inactive means mostly above about 56%. The entries come from a sample that favours actives as a whole.

system: Wild type; assay: S. aureus survival, RN4220 and DeltatarO strains – OD600, teichoic acid synthesis inhibitors, primary screen (AID 463173); details: S. aureus RN4220 wild type/DeltatarO growth, OD600, 18 h, hits give low values, screened at 18.75 µg/mL (by protocol)

SMILES | survival
COc1ccc(NC(=O)Cn2c(=O)n(-c3ccccc3)c(=O)c3ccc(C(=O)NCc4ccc5c(c4)OCO5)cc32)cc1 | 154% (inactive)
Cc1[nH]c2ccccc2c1C1(O)C(=O)N(Cc2ccccc2)c2ccc(Cl)cc21 (stereo not drawn) | 28% (inactive)
Cc1cccc(Cn2c(=O)n3nc(-c4ccccc4)nc3c3ccccc32)c1 | -24% (active)
CCCc1ccc(OCC(=O)Nc2sc(C(=O)OCC)c(C)c2C(=O)OCC)cc1 | 92% (inactive)
CC(=O)Nc1ccc(NC(=O)CSc2nc3ccccc3nc2N2CCCCC2)cc1 | 90% (inactive)
CCC(Sc1nnc(C)n2c1cc1occc12)C(=O)Nc1ccccc1OC (stereo not drawn) | 90% (inactive)
CCCN1CCN(C(=O)Cn2ncc3c4ccccc4n(Cc4cccc(Cl)c4)c3c2=O)CC1 | 80% (inactive)
CCn1c2ccccc2c2cc(CN3CCN(Cc4ccc(Br)cc4)CC3)ccc21 | 3% (active)
CCCCCn1c(CCNC(=O)c2cccc(C)c2)nc2ccccc21 | 2% (active)
Cc1ccc(OCCCCn2c(-c3ccc(Cl)cc3)nc3ccccc3c2=O)cc1 | 67% (inactive)
Clc1cccc(CNc2ncnc3c2nc2n3CCCC2)c1 | 92% (inactive)
Cc1ccc(Cl)cc1N1CCN(C(=O)c2sc3nc4n(c(=O)c3c2C)CCC4)CC1 | 75% (inactive)
CCCCNC(=O)C1CCN(S(=O)(=O)CCC)CC1 | 83% (inactive)
CCc1cccc(NC(=O)CSc2nncn3c2cc2sccc23)c1 | 73% (inactive)
CN(C)c1ccc(CNC(=O)CCC(=O)N2Cc3ccccc3Oc3ncccc32)cc1 | 77% (inactive)
COc1ccccc1N1CCN(c2nc3ccc(C)cc3nc2-n2nc(C)cc2C)CC1 | 0% (active)
C=Cc1ccc(Cn2c(=O)n(CC3CCC(C(=O)NC(C)C)CC3)c(=O)c3sccc32)cc1 (stereo not drawn) | 81% (inactive)
Cc1ccccc1OCc1nc2ccccc2n1Cc1ccccc1Cl | 0% (active)
CCc1ccc(NCc2cc3cc4c(cc3n(CC(=O)Nc3ccc(C)cc3)c2=O)OCO4)cc1 | 113% (inactive)
CCOC(=O)c1c(S(=O)(=O)N2CCCC(C(=O)Nc3ncccc3C)C2)c(C)n(C)c1C (stereo not drawn) | 71% (inactive)
CCOC(=O)CSc1nc2ccccc2c(=O)n1CCc1ccc(OC)c(OC)c1 | 124% (inactive)
CC1CCc2c(sc(NC(=O)c3ccccc3)c2C(=O)Nc2ccccc2)C1 (stereo not drawn) | 64% (inactive)
CCOC(=O)Cc1c(C)nc2cc(-c3ccc(C(C)(C)C)cc3)nn2c1C | -2% (active)
CCn1c(=O)c2cc(C(=O)N(CCCOC(C)C)Cc3ccco3)sc2c2ccccc21 | 1% (active)

SMILES | survival
COc1ccccc1C(=O)Nc1c(C(=O)NC(C)(C)C)oc2ccccc12 | 80% (inactive)
O=C(NCC1CCCO1)c1ccc(NC(=O)c2ncn[nH]2)cc1 (stereo not drawn) | 98% (inactive)
Cc1cc(C)n(-c2nc3ccccc3nc2Nc2ccc(C(C)C)cc2)n1 | 5% (active)
O=C(C1CCN(c2ncnc3c2nc2n3CCCCC2)CC1)N1CCN(c2cccc(Cl)c2)CC1 | 57% (inactive)
COc1ccc(-c2nc(CSCC(=O)NCCc3ccc(C)cc3)c(C)o2)cc1OC | 72% (inactive)
COc1ccc(NC(=O)C2=C(C)Nc3ncnn3C2c2ccc[nH]2)cc1 (stereo not drawn) | 83% (inactive)
CC(C)NC(=O)C1CCCCC1C(=O)O (stereo not drawn) | 88% (inactive)
Cc1ccc(OCC(=O)N(Cc2ccc(N(C)C)cc2)CC2CCCO2)cc1C (stereo not drawn) | 82% (inactive)
COc1cccc(C2C=C(c3ccccc3)Nc3c(C(=O)Nc4ccccc4)cnn32)c1OC (stereo not drawn) | 64% (inactive)
CCCSc1nc2c([nH]c3ccccc32)c(=O)n1C | 87% (inactive)
COc1cc(OC)c(Nc2nc3ccccc3c3nncn23)cc1Cl | 136% (inactive)
CC1CCCN(c2nc3c(-c4ccc(Cl)cc4)nnn3c3ccccc23)C1 (stereo not drawn) | 83% (inactive)
CCCN(CCC)C(=O)Cn1c(=O)n(Cc2ccc(C(=O)NCCc3ccc(Cl)cc3)cc2)c(=O)c2ccccc21 | 113% (inactive)
O=C(CSc1nnc2[nH]c(=O)cc(-c3ccccc3)n12)Nc1ccc(F)cc1F | 94% (inactive)
CCCCCn1c(CCCNC(=O)c2ccccc2OC)nc2ccccc21 | 68% (inactive)
Cc1ccccc1NS(=O)(=O)c1ccc2[nH]cc(C(=O)NC3CCCCC3)c(=O)c2c1 | 80% (inactive)
CC(=O)N1CCc2cc(S(=O)(=O)NC(Cc3ccccc3)C(=O)Nc3ccc(Cl)cc3)ccc21 (stereo not drawn) | 89% (inactive)
C=CCNC(=O)Nc1c[nH]c2ccccc2c1=O | 111% (inactive)
O=C1OC(c2ccccc2)=C/C1=C/N1CCOCC1 | 116% (inactive)
COc1ccc(CCNC(=O)CN(c2cc(C(F)(F)F)ccc2Cl)S(C)(=O)=O)cc1 | 68% (inactive)
C/C(=N\NC(=O)COc1ccccc1)C1C(=O)c2ccccc2C1=O | 107% (inactive)
CCOC(=O)c1cccc(Nc2ccc3cc(S(=O)(=O)N4CCCCC4)ccc3n2)c1 | -3% (active)
CCc1nn2c(=O)c(S(=O)(=O)Nc3ccc(C)cc3C)c(C)nc2s1 | 75% (inactive)
COc1ccc(OC)c(CNS(=O)(=O)c2ccc(-c3cc(C(F)(F)F)on3)s2)c1 | -6% (active)

SMILES | survival
CCc1nc2sc3c(N4CCCCC4)ncnc3c2c2c1CCCC2 | 136% (inactive)
Clc1cccc(Nc2ncnc3c2nc2n3CCCCC2)c1 | -1% (active)
Cc1cc(C)c(S(=O)(=O)N2CCN(Cc3nc4ccc(C)cc4o3)CC2)c(C)c1 | 73% (inactive)
Cc1ccc(Cl)cc1NC(c1ccc(F)cc1)c1nnc(-c2ccccc2)o1 (stereo not drawn) | 117% (inactive)
CCN(CC)CC(=O)Nc1nc2ccc(OC)cc2s1 | 103% (inactive)
COc1ccc(N2CCN(c3oc(/C=C/c4ccccc4OC)nc3C#N)CC2)cc1 | 86% (inactive)
COc1cc(-c2noc(CSc3nc(-c4ccccc4)cc(=O)[nH]3)n2)cc(OC)c1OC | 59% (inactive)
N#Cc1c(-n2ncnc2-c2ccccc2C(F)(F)F)sc2c1CCCCC2 | 4% (active)
COc1ccccc1C(=O)Nc1ccc2nc(N3CCC(C)CC3)cc(C)c2c1 | 0% (active)
CCOC(=O)c1cc(S(=O)(=O)Nc2cc(F)ccc2C)[nH]n1 | 75% (inactive)
CCOC(=O)C1CCC(CN(Cc2cccc(Br)c2)S(=O)(=O)c2ccc(Cl)cc2)CC1 (stereo not drawn) | 90% (inactive)
CCCCSc1nc(-c2ccc(OC)cc2)ccc1C#N | 28% (inactive)
Clc1ccccc1CSc1nnc(C2CCNCC2)o1 | 95% (inactive)
Cc1cc(C)cc(OC(=O)c2cc(-c3ccc(Cl)cc3)on2)c1 | 87% (inactive)
O=S1(=O)c2ccccc2N(Cc2ccccc2)c2ccccc21 | 69% (inactive)
O=C(NCc1ccc(Cl)cc1)c1cc2c(s1)-c1ccccc1SC2 | 62% (inactive)
COc1cc(C(=O)OCc2cc(=O)n3nc(C(C)C)sc3n2)cc(OC)c1OC | 78% (inactive)
CC(=O)N1CCc2c(sc3c2c(=O)n(CCc2ccccc2)c(=O)n3Cc2ccc(Cl)cc2)C1 | 65% (inactive)
O=C(NCc1ccccc1)N(Cc1cccnc1)Cc1cc2cc3c(cc2[nH]c1=O)OCCO3 | 102% (inactive)
CC(C)Nc1nc(NC(C)C)nc(N(C)C)n1 | 115% (inactive)
COc1ccc(C(=O)NCC(c2ccc3c(c2)OCO3)N2CCN(c3ccccc3F)CC2)cc1 (stereo not drawn) | 77% (inactive)
CCOC(=O)c1cnc2c(ccc3ccccc32)c1Nc1ccc(N(C)C)cc1 | 0% (active)
CCOc1ccc(-c2cnc(NCc3ccc(OC)cc3OC)n2C)cc1 | 68% (inactive)
COc1cccc(-n2c(SCC(=O)c3ccc(Cl)cc3)nc3c([nH]c4ccccc43)c2=O)c1 | 45% (inactive)

SMILES | survival
Cc1ccc(Nc2c(-c3cccc(Cl)c3)nc3cccc(C)n23)cc1 | 22% (inactive)
Cc1ccc(C(=O)Nc2cccc(C(=O)OCc3cc(=O)n4nc(C5CC5)sc4n3)c2)cc1 | 55% (inactive)
CCc1ccc(NC(=O)c2cc3nc(-c4ccc(C)cc4)cc(C(F)(F)F)n3n2)cc1 | 60% (inactive)
COc1ccccc1NC(=O)c1c(NC(=O)c2cccs2)sc2c1CCC(C(C)(C)C)C2 (stereo not drawn) | 118% (inactive)
O=S(=O)(c1ccc(Cl)cc1)c1nc(-c2ccco2)oc1SCc1ccc(F)cc1 | 73% (inactive)
CC1CCCCN1CC(=O)N1CCN(C(=O)CN2CCCCC2C)CC1 (stereo not drawn) | 106% (inactive)
CC1CCCCN1CCCNC(=O)c1[nH]c2ccccc2c1Sc1ccc(Cl)cc1 (stereo not drawn) | -1% (active)
COc1cc(OC)cc(C(=O)N2CCC(c3ccncc3)CC2)c1 | 69% (inactive)
CC1CCN(c2nc(-c3ccc(Br)cc3)nc3ccccc23)CC1 | 105% (inactive)
COC(=O)c1c(NC(=O)COc2ccc(C)cc2Br)sc2c1CCCC2 | 44% (inactive)
O=C(Nc1ccc2c(c1)N(C1CCCC1)C(=O)c1ccccc1S2)c1ccc(F)cc1 | 87% (inactive)
Cc1ccc(-c2c(C(=O)N(C)Cc3ccccc3)oc(=O)c3ccccc23)cc1 | 11% (active)
Cc1ccc(S(=O)(=O)c2nc(-c3ccc(Cl)cc3)oc2N2CCCCCC2)cc1 | 30% (inactive)
NC(=O)CSc1nsc(SCC(N)=O)n1 | 109% (inactive)
CCOC(=O)c1cc(-c2ccc(C)cc2)nn1Cc1ccccc1 | 0% (active)
Cc1ccc2nc(NN)nc(-c3ccccc3)c2c1 | 100% (inactive)
Cc1ccc(CCNC(=O)Cn2ncc3c([nH]c4ccccc43)c2=O)cc1 | 66% (inactive)
CCC(O)c1nc2ccccc2n1Cc1cc(C)ccc1C (stereo not drawn) | 99% (inactive)
Cc1ccc(-c2nc(CCNC(=O)C(=O)Nc3ccc(C)c(C)c3)cs2)cc1 | -3% (active)
Cc1ccc(NC(=O)c2cc(S(=O)(=O)NCCC3=CCCCC3)ccc2F)cc1F | 82% (inactive)
COc1cc2c(cc1NC(=O)COc1cc(C)cc(C)c1)oc1ccccc12 | 75% (inactive)
